Compounds with a hit are over-represented: about 19% of the library has one in this group of screens.
TDP1 cell CPT – growth inhibition of DT40 Tdp1-/-;hTDP1 cells with camptothecin (screen for TDP1 inhibitors) | chicken DT40 Tdp1-/-;hTDP1 cells + 20 nM CPT, ATP luminescence, 48 h | Potency, µM (titrated, usually from 46.2 µM), for the others: at the top dose activity change, negative = growth inhibition, actives largely listed as inhibitors | actives 12% (n = 420,000); note: potency is the fitted concentration of half-maximal effect; nearly all actives have a fitted effect of over 55% in size
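Chicken DT40 Tdp1-/- cells complemented with human TDP1, 400 cells/well, exposed to compounds plus 20 nM camptothecin for at least 48 h at 37 C; viability read as ATP content by CellTiter-Glo luminescence.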
uPA generation – cell surface uPA generation inhibition; actives 0.31% (n = 330,000); cell surface uPA generation assay, qHTS; AID 540303; Potency, µM (highest dose often 38.3 µM), for the others: top-dose activity change, negative = inhibition, most hits filed as inhibitors; active = well fitted inhibition curve with a large enough effect; inconclusive = small, poorly fitted or top-dose-only effect; inactive = no such curve, though single readings can be large or run the other way; tested in mouse RAW 264.7 cells; note: potency is the fitted concentration of half-maximal effect; nearly all actives have a fitted effect of over 55% in size
HT1080NT lethal – kills 2HG-producing HT-1080-NT fibrosarcoma cells; HT-1080-NT fibrosarcoma viability, CellTiter-Glo ATP luminescence, 48 h; Potency, µM (series often up to 46.1 µM), for the others: at the highest dose activity, negative = less viability, actives largely listed as cytotoxic; actives 1.6% (n = 360,000); AID 686970;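 note: NT is the 2HG producing partner of a matched IDH1 knockdown line; potency is the fitted concentration of half-maximal effect; 0% = DMSO-treated cells and -100% = media-only wells without cells; nearly all actives have a fitted effect of over 55% in size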
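HT-1080-NT fibrosarcoma cells (2HG-overproducing), 750 cells/well in RPMI with 5% FBS, dosed after 2 h and incubated 48 h at 37C. CellTiter-Glo luminescence normalized to DMSO and no-cell wells; concentration-response curves fitted and classed.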
IL-1B inflam inh – inflammasome signaling inhibition, IL-1 beta readout. THP-1 LPS/ATP IL-1B secretion, AlphaLISA, 16 h; hits give low values. activity change, % at 57.5 µM. actives 4.7% (n = 360,000). AID 743279; in the data active = activity change below about -50%; inconclusive = mostly about -30% to -49%
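Secreted IL-1B measured by AlphaLISA bead assay after 16 h compound exposure of THP-1 cells; compounds (final up to 57.5 uM) added 1 h before LPS (250 ng/mL) and ATP (1.25 mM) stimulation; lower signal means less secretion.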
TDP1 cell noCPT – qHTS for Inhibitors of human tyrosyl-DNA phosphodiesterase 1 (TDP1): qHTS in cells in absence of CPT; DT40 Tdp1-/- hTDP1 cells, no CPT, ATP luminescence, 48 h; Potency, µM (titrated, usually from 46.2 µM), for inactives: top-dose activity change, negative = growth inhibition, actives largely listed as inhibitors; actives 15% (n = 420,000); note: potency is the fitted concentration of half-maximal effect; nearly all actives have a fitted effect of over 55% in size
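Cells were dispensed at 400 per well, compounds added by pin tool, plates incubated ≥48 hr at 37 °C, then CellTiter-Glo added for 30 min at room temperature before luminescence reading. Line: DT40 Tdp1-/- complemented with hTDP1; camptothecin omitted.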
HT1080 IDH1KD tx – HT-1080 IDH1 knockdown cell toxicity (counter line); HT-1080 IDH1 knockdown viability, ATP luminescence, 48 h; Potency, µM (top dose mostly 46.1 µM), for inactives: at the highest dose activity, negative = toxicity, hits mostly cytotoxic; actives 2% (n = 360,000); AID 686971;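 note: potency is the fitted concentration of half-maximal effect; 0% = DMSO wells and -100% = cell-free medium wells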
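HT-1080-IDH1KD cells (IDH1 knocked down), 750/well in RPMI with 5% FBS, treated with compound 48 h at 37 degrees C. Viability by CellTiter-Glo luminescence, normalised to DMSO and no-cell wells; concentration-response curves classed.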
* marks the source's active call; other numbers are inactive results; i = inactive; ? = inconclusive; · = no result given; [ ] = dose if it differs, or a comment. Unless noted, calls come from the whole dose curve; as a rule, active = well fitted curve in the direction sought with a large enough effect; inconclusive = small, poorly fitted or top-dose-only effect, or another doubt; inactive = no such curve, though single readings can be large; an effect the other way counts as inactive or inconclusive. Unless noted, % is set by controls: 0 for no effect and ±100 for the full control effect.

SMILES	TDP1 cell CPT	uPA generation	HT1080NT lethal	IL-1B inflam inh	TDP1 cell noCPT	HT1080 IDH1KD tx
COc1cccc(OCc2nc3ccccc3c(=O)n2N)c1	?	-4%	-4%	8	-12%	-10%
NC(=O)c1ccccc1NC(=O)c1ccccc1Cl	0%	2%	1%	-2	?	-3%
CC(=O)Nc1ccccc1-c1nc2cc(C#N)c(C#N)cc2[nH]c1=O	21µM*	-14%	-2%	8	21µM*	8%
CCc1nc2cc(C(=O)N(C)C3CCOC3)cc(NC(=O)c3ccccc3OC)c2n1C (configuration not stated)	-3%[9.04 µM]	·	·	·	-19%	·
C=CCOc1ccc(Br)cc1CNCCCN1CCOCC1	5%	-3%	-1%	-62*	?	2%
Cc1ccc(NC(=S)NCc2ccc3c(c2)OCO3)c(C)c1	?	0%	0%	?	21µM*	7%
Cc1ccc(NC(=O)C2(c3ccccc3)CCCC2)nc1	?	3%	-1%	17	15µM*	3%
CC(C)Oc1cccc(C(=O)Nc2ccc3oc(-c4ccccc4)nc3c2)c1	?	·	·	·	21µM*	·
COc1ccc(-n2nnnc2-c2cccc(OC)c2)cc1	0.82µM*	-11%	?	102	0.58µM*	1.6µM*
CCOc1cc(NC(=O)c2ccco2)c(OCC)cc1NC(=O)c1cc(OC)c(OC)c(OC)c1	?	1%	-24%	-8	?	?
CCOC(=O)/C=C/C(=O)OCC(=O)Nc1c(Cl)cccc1Cl	?	0%	12%	-54*	-29%	6%
CC(=O)/C(=N\Nc1cccc(Cl)c1)Sc1cccc2cccnc12	18%	-7%	6%	30	-15%	7%
CCCCCCCOc1ccc(CC(=O)NO)cc1	10µM*	·	·	·	10µM*	·
CC(=O)N1CCC(C(=O)N2CCN(S(=O)(=O)c3ccc(F)cc3)CC2)CC1	0%	1%	-2%	i	18µM*	-12%
CCC(CC)C(=O)Nc1ccc2nc(SCc3ccccc3)sc2c1	16µM*	·	·	·	16µM*	·
Cc1[nH]c2ccccc2c1C(=O)CSc1nc2cc(S(=O)(=O)N3CCCCC3)ccc2o1	23µM*	4%	-13%	-17	21µM*	-22%
CCOc1ccc(-n2c(=S)sc3c(=O)[nH]c(SCC(=O)NC4CCCCC4)nc32)cc1	-18%	·	4%	-12	-25%	12%
O=C(C#Cc1ccccc1)Nc1ccc(F)cc1	?	-17%	16µM*	-97*	12µM*	18µM*
CCOC(=O)C1=CCN(S(=O)(=O)c2ccc(F)cc2)C1c1ccc(F)cc1 (configuration not stated)	?	·	-1%	28	15µM*	-3%
CC1(C)CC1C(=O)Nc1ccc([N+](=O)[O-])cc1Br (configuration not stated)	4%	2%	12%	2	?	1%
CC(C)(C)NC(=O)C(c1ccccc1F)n1c(=O)c(-c2ccccc2)nc2ccccc21 (configuration not stated)	?	·	10%	-4	?	-1%
Cc1ccc(CSC2=Nc3ccccc3C3=NC(CCC(=O)NCc4cccs4)C(=O)N23)cc1 (configuration not stated)	-29%	·	·	·	?	·
COc1cc(CN2C[C@@H](CO)O[C@@H](n3cnc4c(N5CCN(C)CC5)ncnc43)C2)cc(OC)c1OC	-20%	·	?	14	-14%	11%
CC1(C(=O)NS(=O)(=O)C2CC2)CCCN(C(=O)c2ccco2)C1 (configuration not stated)	?	·	10%	16	12µM*	26%
COc1ccc(OC)c2sc(N(Cc3cccnc3)C(C)=O)nc12	-3%	·	·	·	1%	·
SMILES	TDP1 cell CPT	uPA generation	HT1080NT lethal	IL-1B inflam inh	TDP1 cell noCPT	HT1080 IDH1KD tx
Cc1ccc(COc2ccc3oc(-c4ccccc4)c(C(=O)O)c3c2)cc1	7%	·	·	·	-11%	·
CCc1ccc(NC(=O)c2ccc(CN3C(=O)C(C)=C(c4ccc(C)cc4)S3(=O)=O)cc2)cc1	?	·	·	·	10µM*	·
O=C(Cc1ccc(S(=O)(=O)N2CCOCC2)s1)OCc1ccc(Cl)cc1	3%	-3%	5%	27	5%	-2%
OC[C@H]1O[C@H](c2nc(-c3nc(-c4cccs4)no3)cs2)C[C@@H]1O	-17%	·	5%	-80*	-20%	0%
COC(=O)c1ccc(Cl)c(NC(=O)CN(c2ccc(OC)cc2)S(=O)(=O)c2ccccc2)c1	?	-1%	1%	11	?	5%
O=C(c1ccc(-n2cncn2)c([N+](=O)[O-])c1)N1CCN(S(=O)(=O)c2ccc(F)c(F)c2)CC1	-25%	-3%	-9%	11	?	-8%
CN1CCc2c(sc(NC(=O)c3ccc(S(=O)(=O)N4CCOCC4)cc3)c2C(N)=O)C1	-22%	3%	4%	10	-30%	-2%
CC(=O)NC(CCc1ccc(Cl)c(Cl)c1)c1cccc(O)c(=O)c1 (configuration not stated)	23µM*	·	?	139	7.3µM*	?
COc1cc(C(CC(=O)NCc2ccc(F)cc2)N2Cc3ccccc3C2=O)cc(OC)c1OC (configuration not stated)	?	·	·	·	16µM*	·
Cc1cc(NC(=O)Cn2nc(-c3cccs3)ccc2=O)cc(C)c1Br	29µM*	2%	26%	?	29µM*	1%
COc1ccc(Oc2ncc3nc(-c4ccc(F)cc4)c(=O)n(Cc4cccs4)c3n2)cc1	12%	·	·	·	-4%	·
CCCC(=O)N(CCN1CCOCC1)c1nc2c(OC)ccc(OC)c2s1	-9%	-20%	-9%	?	11%	1%
COc1ccc(N2CCN(CCCNC(=O)C(=O)c3c[nH]c4ccccc34)CC2)cc1	?	-5%	-6%	-20	?	-14%
COc1cc(CNc2ccc(N3CCCC3)cc2)ccc1OCc1ccccc1F	3.7µM*	-2%	-7%	-20	4.6µM*	-4%
Cc1c([N+](=O)[O-])c([N+](=O)[O-])nn1CC(=O)N1CCCCC1	-13%	7%	13%	-18	-1%	2%
